Only some compounds are listed: those with a hit (about 2.6% of all), similar ones and a draw of the others.
Cruzain noTriton: cruzain (T. cruzi) inhibition without detergent | Potency, µM, for inactives: max response, negative = inhibition, most hits filed as inhibitors | actives 2.3% (n = 200,000) | purified cruzain, Z-FR-AMC fluorescence, no detergent;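 further: plate controls were enzyme without inhibitor for no effect and buffer without enzyme for full effect; nearly all actives have a fitted effect of over 40% in size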
Target sequence (P25779 123-467 limits assumed): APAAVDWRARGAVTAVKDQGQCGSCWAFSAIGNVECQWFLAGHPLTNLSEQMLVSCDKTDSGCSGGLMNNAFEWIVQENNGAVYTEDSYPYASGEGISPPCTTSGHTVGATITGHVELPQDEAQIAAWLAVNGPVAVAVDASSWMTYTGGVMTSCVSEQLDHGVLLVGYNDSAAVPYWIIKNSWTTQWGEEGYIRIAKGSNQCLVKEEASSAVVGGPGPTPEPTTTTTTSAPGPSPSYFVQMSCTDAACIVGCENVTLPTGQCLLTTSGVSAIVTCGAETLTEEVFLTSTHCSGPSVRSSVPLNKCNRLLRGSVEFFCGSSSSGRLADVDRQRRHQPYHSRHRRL
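Purified cruzain at 1.5 nM, pre-incubated 15 min with compound at room temperature in 100 mM sodium acetate pH 5.5, 5 mM DTT, 0.00005% Triton X-100. Reaction started with 2 uM Z-FR-AMC; AMC fluorescence increase over 60 s gives rate.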
Cruzain Triton: blocks cruzain activity in presence of Triton detergent | purified cruzain, Z-FR-AMC fluorescence, 0.01% Triton | P25779 | actives 0.43% (n = 200,000) | Potency, µM, inactives show max response, negative = inhibition, hits mostly inhibitors;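 further: plate controls were neutral wells for no effect and buffer without enzyme for full effect; nearly all actives have a fitted effect of over 40% in size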
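Steps: dispense cruzain (1.5 nM final) in acetate buffer pH 5.5 with DTT and 0.01% Triton X-100; pin-transfer compounds; incubate 15 min RT; add Z-FR-AMC (2 uM final); read fluorescence every 30 s, using the 60 s intensity change.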
* = called active by the depositor; ? = inconclusive. The call rests on the fitted dose curve; in most records, active means well fitted curve in the direction sought with a large enough effect; inconclusive means small, poorly fitted or top-dose-only effect, or another doubt; inactive means no such curve, though single readings can be large; an effect the other way counts as inactive or inconclusive. Potency means the concentration at half of the fitted maximal effect.

SMILES | Cruzain noTriton | Cruzain Triton
Cc1cccn2c(=O)c(/C=C(\C#N)c3nc4ccccc4n3C)c(Oc3ccc(Cl)cc3)nc12 | -7.1% | -1.4%
O=C(c1ccco1)N1CCC[C@@]2(CCN(C(c3ccccc3)c3ccccc3)C2)C1 | -5.4% | -0.2%
O=C(OCc1cccc2ccccc12)C1CC(=O)N(c2ccccc2)C1 (stereo not given) | -1.0% | -1.8%
CO[C@]1(NC(=O)C2SC(=C(C(N)=O)C(=O)O)S2)C(=O)N2C(C(=O)O)=C(CSc3nnnn3C)CS[C@H]21 (stereo not given in full) | 2.7% | -2.9%
CC(C)c1c(C#N)c(N)nc(SCC(=O)c2cc3ccccc3oc2=O)c1C#N | -37.3% | 1.1%
Cc1cccc(NC(=S)NC(NC(=O)c2ccco2)C(Cl)(Cl)Cl)c1 (stereo not given) | 1.7% | 3.16µM*
C1=C(CCNc2ncnc3c2[nH]c2ccccc23)CCCC1 | -23.4% | -16.4%
CN(C)c1ncnc2ccc(-c3ccccc3C(F)(F)F)cc12 | 5.8% | -2.2%
COc1cc2c(cc1NC(=O)Nc1cccc(C)c1)oc1ccccc12 | ? | 17.5%
CCc1cc2cc3c(cc2nc1SCC(=O)Nc1nnc(C)s1)OCCO3 | ? | 3.0%
O=C(NC(=S)Nc1ccccc1N1CCOCC1)c1sc2ccccc2c1Cl | 10µM* | 0.7%
COc1ccccc1-c1cc(C(=O)N/N=C/c2cccs2)c2ccccc2n1 | -12.5% | -9.8%
Fc1ccc(Nc2nc(N3CCOCC3)c3ccccc3n2)cc1 | 15.8µM* | ?
CC(C)NC(=S)N/N=C1\CCCCC1C1CCCCC1 (stereo not given) | -0.5% | -9.8%
CCCCCNCCCCC | -1.8% | 2.2%
O=c1oc(Nc2cccc(F)c2)nc2ccccc12 | -7.2% | -3.0%
COc1ccccc1NC(=O)CSc1nc(-c2ccc(C(C)(C)C)cc2)c(C#N)c(=O)[nH]1 | ? | 25.1µM*
COc1ccc(-c2c3c(=O)n(C)c(=O)n(C)c3cn2-c2cccc(N)c2)cc1 | ? | -8.2%
CC(=O)c1cccc(NC(=O)C2CCN(S(=O)(=O)c3ccc4[nH]c(=O)ccc4c3)CC2)c1 | -2.6% | -3.7%
CN1C(C)(C)CC(=NOC(=O)c2ccccc2)CC1(C)C | 1.7% | -0.6%
Clc1ccc(C2=Nn3c(nnc3-c3cccs3)SC2)cc1 | 7.94µM* | -8.6%
CCOc1ccccc1N/C(=N/c1nc(C)cc(C)n1)NC(=O)Nc1ccc(Cl)c(Cl)c1 | 3.98µM* | 1.1%
CCC(=O)N1CCc2cc(S(=O)(=O)CCC(=O)N3CCN(c4cccc(C)c4)C(C)C3)ccc21 (stereo not given) | ? | -1.8%
COc1ccc(C(=O)Oc2c(Sc3ccc(C)cc3)c(C)nn2C(C)(C)C)c(OC)c1 | 6.6% | -3.2%
COc1ccccc1CNc1nc(-c2ccoc2)nc2ccccc12 | 25.1µM* | -3.7%
SMILES | Cruzain noTriton | Cruzain Triton
Oc1c(C=C2N=c3ccccc3=N2)sc(=S)n1-c1ccccc1 | 10µM* | -3.1%
C[C@@H]1C=C[C@](Cc2ccccc2)(C(=O)NCCCNc2ncc(C(F)(F)F)cc2Cl)N1C(=O)c1ccccc1 | 21.5% | -3.6%
C[C@@H]1CC[C@@]2(OC1)O[C@H]1[C@@H](O)[C@H]3[C@@H]4CC[C@H]5C[C@@H](O[C@@H]6O[C@H](CO)[C@H](O[C@@H]7O[C@H](CO)[C@@H](O)[C@H](O[C@@H]8OC[C@@H](O)[C@H](O)[C@H]8O)[C@H]7O[C@@H]7O[C@H](CO)[C@@H](O)[C@H](O[C@@H]8O[C@H](CO)[C@@H](O)[C@H](O)[C@H]8O)[C@H]7O)[C@H](O)[C@H]6O)[C@H](O)C[C@]5(C)[C@H]4CC[C@]3(C)[C@H]1[C@@H]2C | ? | -2.4%
FC(F)(F)c1ccc(Cl)cc1 | -5.8% | -7.4%
Cc1nc(SCC(=O)c2cc3ccccc3oc2=O)c(C#N)c(-c2ccccc2)c1C(=O)Nc1ccccc1 | 20µM* | -1.1%
Cc1cncn1CCc1nc2c3ccccc3nc(SCC(=O)Nc3ccccc3F)n2n1 | -1.6% | -0.2%
COc1cc(OC)c(Nc2nc3ccc(C(=O)c4ccccc4)cc3n3c(C)nnc23)cc1Cl | 4.8% | 1.0%
Oc1ccc2ccccc2c1Cc1c(O)ccc2ccccc12 | -5.3% | -6.4%
O=C1N/C(=C/c2cccn2-c2ccccc2)C(=O)N1Cc1ccc(F)cc1 | 12.6µM* | -4.7%
NC(N)=NS(=O)(=O)c1ccc(NC(=S)NC(=O)c2sc3ccccc3c2Cl)cc1 | 10µM* | -3.4%
CCOC(=O)C(Cc1ccc(O)cc1)NC(=O)CNC(=O)C(CC(C)C)NC(=O)OC(C)(C)C (stereo not given) | 10µM* | 12.6µM*
Cc1ccc(C)c(NC(=O)CSc2nnc([C@@H](N)Cc3c[nH]c4ccccc34)o2)c1 | 25.1µM* | ?
CCOc1ccc2cc(C#N)c(SCC(=O)NC(C)CC)nc2c1 (stereo not given) | 12.6µM* | 3.3%
COc1ccccc1C(=O)NCCc1nc2ccccc2[nH]1 | 5.01µM* | 15.8µM*
[O-]/C(=C(\C(=S)Nc1cccc2ccccc12)[n+]1ccccc1)c1ccc(Cl)s1 | 7.94µM* | -13.9%
CCCN(CCC)CCNC(=O)c1cc2c(=O)oc3ccc(C)cc3c2s1 | -7.4% | 0.0%
Cc1ccc(-c2nnn(CC(=O)N(c3ccccc3)C(C(=O)NC3CCCC3)c3ccco3)n2)o1 (stereo not given) | 10µM* | 0.7%
Cc1ccc(Nc2nc3ccccc3s2)cc1 | 7.6% | -10.4%
CC(C)NC(=O)N1[C@H](c2cccs2)[C@@H](C)C(=O)[C@@H](C)[C@@H]1c1cccs1 | 14.5% | -1.6%
COC(=O)c1ccc(C(NC(=O)OCc2ccccc2)/C(I)=C/[C@@H](C)C(=O)Nc2ccccc2)cc1 (stereo not given in full) | -13.5% | -4.5%
O=C(Nc1cccc(Cl)c1)Nc1ccc(Cl)cn1 | 25.1µM* | 5.1%
CC[C@H]1C2=C3C(CC[C@H]4C(OCc5ccc(F)cc5C(F)(F)F)OC[C@](C)([C@@H]34)N(C(=O)OC(C)(C)C)C2)C(COC)C1COC (stereo not given in full) | -5.4% | -4.9%
Cc1sc2nc(SCc3nc4ccccc4[nH]3)n(Cc3ccco3)c(=O)c2c1C | 31.6µM* | -2.2%
Cc1cccc(NS(=O)(=O)c2ccc3c(c2)CCN3C(=O)C2CC2)c1C | -19.2% | -5.1%
O=S(=O)(Nc1ccc2c(c1)nc1n2CCN(Cc2ccccc2)C1)c1ccccc1 | ? | -5.0%
SMILES | Cruzain noTriton | Cruzain Triton
COC(=O)[C@@]1(Cc2ccccc2)[C@H]2c3cc(C(=O)N4CCCC4)n(Cc4cccc5ccccc45)c3C[C@H]2CN1C(=O)c1ccccc1 | -0.1% | -0.7%
CC(C)C(=O)Nc1sc2c(c1-c1nc3ccccc3[nH]1)CCCC2 | 20µM* | -1.0%
COc1ccc(-c2coc3ccc(OC4OC(COC(C)=O)C(OC(C)=O)C(OC(C)=O)C4OC(C)=O)cc3c2=O)cc1 (stereo not given) | 109.3% | -1.1%
COc1ccc2c(=O)c3c(=O)n(Cc4ccco4)c(-c4ccc(C)cc4)nc3oc2c1 | -22.8% | -6.4%
N#C/C(=C\c1cn(Cc2ccccc2F)c2ccccc12)C(=O)NCc1ccco1 | -2.7% | -3.5%
Cc1ccc(C)c(N2CCN(C(=O)c3cc4ccc5cccnc5c4[nH]3)CC2)c1 | -25.8% | -6.8%
Cc1cc(-c2nnc3n2N=C(c2ccc(-c4ccccc4)cc2)CS3)n[nH]1 | 25.1µM* | -10.3%
CCOc1ccc(Cl)cc1S(=O)(=O)N1CCN(c2ccc(F)cc2)CC1 | 0.0% | -4.2%
COc1ccc(C(=O)Nc2cc(C(=O)c3ccccc3)c(C)oc2=O)cc1 | 15.8µM* | 12.6µM*

Bioassay records (PubChem BioAssay)
